Assays:
Assay in all cases: PBM binding z-score (relative to random genomic background probes); higher = stronger binding; sequences stand for … in GC…GCGATTGACAGCGTAGAATGAAGG
[1] = tested on: FXR:RXRa (NR concentration 270 nM, RXRa partner concentration 90 nM)
In short: (§1)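 Custom Agilent 4×180K protein-binding microarrays carried double-stranded probes, each with a 34-nt variable region. These regions held direct-repeat seeds, single-nucleotide variants, half-site ablations and random human genomic background sequences. Ligand-free nuclear receptor dimers were incubated on the arrays for 1 h, antibodies against each partner (one per run) detected binding, and scanned fluorescence was regression-normalized. Binding z-scores take the random background probes as reference.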

[2] = tested on: LXRa:RXRa (NR concentration 270 nM, RXRa partner concentration 90 nM)
In short: as §1

[3] = tested on: LXRa homodimer (NR concentration 270 nM)
In short: as §1

[4] = tested on: LXRb:RXRa (NR concentration 270 nM, RXRa partner concentration 90 nM)
In short: as §1

[5] = tested on: LXRb homodimer (NR concentration 270 nM)
In short: as §1

[6] = tested on: PPARa:RXRa (NR concentration 270 nM, RXRa partner concentration 90 nM)
In short: as §1

[7] = tested on: PPARg:RXRa (NR concentration 180 nM, RXRa partner concentration 90 nM)
In short: as §1

[8] = tested on: PPARg:RXRa 270nM:90nM, anti-RXR (NR concentration 270 nM, RXRa partner concentration 90 nM)
In short: as §1

[9] = tested on: PPARg:RXRa 30nM:10nM, anti-RXR (NR concentration 30 nM, RXRa partner concentration 10 nM)
In short: as §1

[10] = tested on: PPARg:RXRa 90nM:30nM, anti-RXR (NR concentration 90 nM, RXRa partner concentration 30 nM)
In short: as §1

[11] = tested on: PPARg:RXRa DBDmut IVT, anti-RXR (DBD mutation: RXRa K156A/R161A, NR concentration 270 nM, RXRa partner concentration 90 nM)
In short: as §1

[12] = tested on: PPARg:RXRa IVT, anti-PPARg (NR concentration 270 nM, RXRa partner concentration 90 nM)
In short: as §1

[13] = tested on: PPARg DBDmut:RXRa IVT, anti-PPARg (DBD mutation: PPARg1 K132A/R137A, NR concentration 270 nM, RXRa partner concentration 90 nM)
In short: as §1

[14] = tested on: PPARg DBDmut IVT, anti-PPARg (DBD mutation: PPARg1 K132A/R137A, NR concentration 270 nM)
In short: as §1

[15] = tested on: PPARg homodimer (NR concentration 180 nM)
In short: as §1

[16] = tested on: PXR:RXRa (NR concentration 270 nM, RXRa partner concentration 90 nM)
In short: as §1

[17] = tested on: PXR homodimer (NR concentration 270 nM)
In short: as §1

[18] = tested on: RARa:RXR (NR concentration 270 nM, RXRa partner concentration 90 nM)
In short: as §1

[19] = tested on: RARa homodimer (NR concentration 270 nM)
In short: as §1

[20] = tested on: RARb:RXRa (NR concentration 270 nM, RXRa partner concentration 90 nM)
In short: as §1

Row | Sequence | PBM binding z-score [1] | PBM binding z-score [2] | PBM binding z-score [3] | PBM binding z-score [4] | PBM binding z-score [5] | PBM binding z-score [6] | PBM binding z-score [7] | PBM binding z-score [8] | PBM binding z-score [9] | PBM binding z-score [10] | PBM binding z-score [11] | PBM binding z-score [12] | PBM binding z-score [13] | PBM binding z-score [14] | PBM binding z-score [15] | PBM binding z-score [16] | PBM binding z-score [17] | PBM binding z-score [18] | PBM binding z-score [19] | PBM binding z-score [20]
1 | ATCTCTAGGTAAAGTTCAGTGTAAGATCGATAGA | 1.55 | 2.13 | 2.27 | 1.55 | 1.1 | 2.47 | 3.17 | 4.49 | 2.44 | 4.28 | 2.66 | 2.9 | 1.2 | 1.55 | 2.13 | 2.21 | 2.38 | 1.53 | 1.49 | 2.56
2 | TCGAGTAGGTTAGTCGGGGCCTTCAGCCAACATA | -0.352 | -0.131 | -0.672 | 0.0154 | -1.21 | 0.259 | -0.8 | 0.291 | 0.448 | 0.62 | 1.83 | 1.08 | -1.4 | -0.48 | -0.555 | -0.49 | -0.597 | -0.0225 | -1.38 | 0.0952
3 | TCTATTAGTTGATTAGGGCAACCTAAACAGCGGA | 0.561 | 0.704 | 0.325 | 0.595 | 0.8 | 0.918 | 0.209 | 1.95 | 3.39 | 2.86 | 1.94 | 1.73 | 1.37 | 1.62 | 1.03 | 0.712 | -0.0681 | 1.11 | 1.09 | 1.14
4 | CCTTTCGGGTCACGAGGTTATAGCACGACGAGCG | 6.94 | 4.87 | 0.634 | 4.2 | 0.882 | 6.42 | 7.34 | 6.75 | 2.96 | 5.52 | 3.85 | 5.47 | 3.53 | 2.42 | 2.82 | 4.93 | 0.795 | 6.44 | 0.862 | 4.99
5 | CCTACTGGGCCAAAAAGGTCATTGAAGCCGATAA | 3.74 | 4.35 | 2.77 | 4.22 | 0.158 | 4.79 | 3.38 | 4.24 | 1.31 | 3.47 | 3.62 | 3.97 | -0.352 | -0.851 | 3.29 | 4.73 | 3.09 | 5.39 | 1.5 | 4.06
6 | ATCGAAAGGTCGAGGAGAGTATAGAGAAAGGGAA | 4.17 | 3.26 | 0.202 | 2.47 | 0.669 | 4.24 | 2.57 | 2.92 | 1.38 | 2.09 | 0.194 | 1.22 | 1.53 | 0.209 | 1.53 | 2.33 | 0.36 | 2.76 | 0.436 | 3.9
7 | CCCAGCAGGCCAGGGTCACTCAAGCATTTCGCTT | 2.03 | 1.48 | -0.513 | 1.61 | -0.79 | 2.8 | 0.0881 | 0.885 | -1.03 | 0.0104 | -0.567 | 0.512 | -1.55 | -1.26 | 0.406 | 2.46 | -0.562 | 3.22 | -0.754 | 2.62
8 | AGAATGAGCTTATACGTAGATCAGGGAAGAAAGT | -0.818 | -0.491 | -0.371 | -0.861 | -0.689 | -0.706 | 0.415 | -0.614 | -0.0699 | -0.597 | -1.19 | -0.676 | 0.558 | 0.438 | -0.99 | -0.359 | -0.186 | -0.221 | -0.183 | -1.13
9 | CCAGTCAGGTGAAAGGTAACTCAGTCTGGTACGC | 0.669 | 0.466 | -0.287 | 0.541 | -0.583 | 3.61 | 6.45 | 6.44 | 5.15 | 7.56 | 3.47 | 3.78 | -0.52 | -0.877 | 1.17 | 0.577 | -0.2 | 1.58 | 0.202 | 1.55
10 | AATACAGGGTCATCGTAGGCAAGAGTACGCACAG | 7.68 | 6.03 | 2.1 | 4.59 | 1.4 | 5.83 | 7 | 6.27 | 3.31 | 4.97 | 2.91 | 4.3 | 1.57 | 1.49 | 4.01 | 4.55 | 0.721 | 5.8 | 1.82 | 4.46
11 | CCAAGTTGGTCAGGAGGTCACACACCGGATATGA | 3.68 | 3.62 | 1.69 | 3.38 | 0.316 | 4.43 | 3.8 | 4.03 | 1.85 | 2.97 | 2.06 | 3.44 | 0.859 | 0.385 | 2.39 | 4.24 | 0.876 | 4.41 | 0.729 | 3.8
12 | CCTTACGAGTCACTGACAGGTTATAGCATTTGGA | 0.777 | 1.14 | 0.907 | 1.29 | 0.779 | 0.873 | 0.529 | 0.102 | 0.331 | 0.375 | 0.816 | 0.0297 | 1.14 | 0.808 | 1.1 | 0.7 | 0.734 | 1.15 | 1.48 | 0.807
13 | CGTCAAAATTCAACTAAGGTAACGTAAAGCACGC | 0.963 | 0.314 | 0.303 | 0.543 | 0.0502 | 0.568 | 0.569 | 0.127 | -0.0256 | 0.246 | -0.174 | 0.543 | 0.555 | 1.22 | -0.0431 | 0.326 | 0.413 | 1.71 | 1.69 | 0.577
14 | CCGACTGGGGCAGAAAGGTTACCATCCCATCCGG | 0.0864 | 0.742 | -0.151 | 0.878 | -0.971 | 2.03 | 1.44 | 2.53 | 0.448 | 1.96 | 1.51 | 1.69 | -0.348 | -1.37 | 0.985 | 0.837 | -0.375 | 1.61 | -0.144 | 1.89

From the supplement of paper PMC6555819
